According to the emibetuzumab library of Makowski et al. (2022):
The list shows a part of the results. How many sequences the whole screen found active is unknown.

B1: VH:VL chains; a variant is named by its letters at X, in order (parent)
chain 1: QVQLVQSGAEVKKPGASVKVSCKASGYTFTDYXMHWVRQAPGQGLEWMGXVNPNXXXTTYNQKFEGRVTMTTDTSTSTAYMELRSLRSDDTAVYYCARXNXLDXWGQGTTVTVSS
chain 2: DIQMTQSPSSLSASVGDRVTITCSVSSSVSSIYLHWYQQKPGKAPKLLIYSTSNLASGVPSRFSGSGSGTDFTLTISSLQPEDFATYYCQVYSGYPLTFGGGTKVEIK

Variants of: B1
Assay: yeast display scFab, FACS + sequencing
Conditions: with MET
Summary of the method: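 Two magnetic rounds on Protein A beads coated with HGFR-Fc, followed by FACS, were used to enrich a yeast surface scFab library mutated in the heavy-chain CDRs. FACS gated the top 50% antigen-positive cells after 3 h labelling at room temperature with 1 nM HGFR-Fc and anti-Myc in PBSB plus 1% milk. Binding to the antigen was scored positive when a sequence occurred in both antigen-positive samples from deep sequencing and negative when it occurred only in the input.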

Variant	antigen binding call
VRRGGAAS	binds
FRRGGAAS	binds
YRRGGAAS	binds
VRRTSAAS	no binding
VKGAGAAS	no binding
DEGGTAGA	no binding
YRRRGSVV	binds
YRRRGYLV	no binding
FGRRGAGV	no binding
FRRRGSLV	binds
YRRRGSLV	binds
YRRGGSWV	binds
YGETGFWY	no binding
DKTKSDWV	no binding
VAREGDLA	no binding
AARADDVY	no binding
VRRRGSWV	binds
VTEEGSWV	no binding
YRRRGAWV	binds
VRRGGAWV	no binding

Variant	antigen binding call
YRRRGSWV	binds
YRRGGAWV	binds
VRGAGSWV	no binding
DEGKDDVA	no binding
DTGGGDAY	no binding
DTTEASLV	no binding
FRGRSSVA	binds
FRGRDSVA	binds
DRGRDDVA	no binding
FRGRDFVA	no binding
DTGTSDLY	no binding
FARAGDWV	no binding
FEATAAGS	no binding
FRAGGAGV	binds
FRAGGVGV	no binding
FRAGDAGV	binds
FRARGAGS	binds
FEAGDDGV	no binding
FRARGAGV	binds
VRAGDAGV	no binding

Variant	antigen binding call
VKGRADWV	no binding
FRAGGSSV	binds
YRGRTAAY	binds
YRGRTAAF	binds
YRGRSAGY	binds
YRERAAGY	binds
SAGRSDLV chain 1 R67H	no binding
SEARSDWV	no binding
AARADAGA	no binding
YRTRDDLY	no binding
YRGRSAAY	binds
FKGRSASY	no binding
YRTRDAGY	binds
YTKETAAD	no binding
YRGRTAAD	binds
YRGRSASY	binds
YGKRDASY	no binding
DKGGAVWT	no binding
SEARSSSA	no binding
